From PubChem BioAssay AID743279 (National Center for Advancing Translational Sciences (NCATS), 2014)
Hit rate of the full screen: of about 360,000 compounds, about 17,000 (4.7%) were called active. Not shown: some 5% with an inconclusive outcome. Cut-off read from the data, not from the text of the source: active = activity change below about -50%; inconclusive = mostly about -30% to -49%; inactive = weaker than that. Shown is part of a subset that was picked to be rich in actives.

Test: qHTS for Inhibitors of Inflammasome Signaling: IL-1-beta AlphaLISA Primary Screen
Conditions: THP-1 LPS/ATP IL-1B secretion, 16 h, at 57.5 µM, active compounds read low
Method in brief: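 THP-1 cells pretreated 1 hr with compounds (up to 57.5 uM final), then stimulated with LPS (250 ng/mL final) plus ATP (1.25 mM final); secreted IL-1B measured by AlphaLISA after 16 hr, decreased signal indicating inhibition.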
% is set by controls: 0 for no effect and ±100 for the full control effect.

Compound	activity change
CC(Cc1ccccc1)NC=O (stereo unspecified)	16% (inactive)
CCOC(=O)CNC(=O)N1Cc2cc(N3CCCCC3)ccc2-n2nncc2C1	-5.99% (inactive)
O=C(c1ccccc1[N+](=O)[O-])N1CCC2(CC1)OCCO2	-4.53% (inactive)
COc1ccc(-n2nnnc2C(c2cccc3ccccc23)N2CCC(n3c(=O)[nH]c4ccccc43)CC2)cc1 (stereo unspecified)	-8.75% (inactive)
COc1ccc(-c2nc(CS(=O)CC(=O)N3CCC4(CC3)OCCO4)c(C)o2)cc1 (stereo unspecified)	-1.15% (inactive)
CCOC(=O)c1cccc(C2=C(CNC(=O)c3ccncc3)[C@H]3CC[C@@H](C2)N3Cc2ccccc2)c1	41.7% (inactive)
CNP1(NC)=Nc2nn(-c3ccccc3)c(N)c2C(c2ccccc2)=N1	-24.6% (inactive)
O=C(CCC(=O)N1C[C@H]2C[C@@H](C1)c1cccc(=O)n1C2)NCc1ccccc1C(F)(F)F	-1.41% (inactive)
C[C@]12CCC3C(CC[C@H]4[C@H](O)[C@H](O)CC[C@]34C)C1CC[C@@H]2O (stereo partly specified)	38.5% (inactive)
CSCCC(c1nnnn1C(C)(C)C)N1CCC(n2c(=O)[nH]c3ccccc32)CC1 (stereo unspecified)	-2.99% (inactive)
COc1cc(C(=O)N2Cc3ccc(Br)cc3-n3nncc3C2)cc(OC)c1OC	-13.4% (inactive)
Cc1cc(-c2ccc(N)c(C)c2)ccc1N	-12.1% (inactive)
COC(=O)COc1cc(C)cc2oc(=O)c3c(c12)CCCC3	22.7% (inactive)
CC1CC=CCC12C(=O)NC(=S)NC2=O (stereo unspecified)	5.3% (inactive)
Cn1c(O)c(C(=Nc2ccc(F)cc2)c2ccccc2)c(=O)n(C)c1=O	3% (inactive)
CCC(=O)c1ccc(OCC(=O)N2CCN(CC(=O)Nc3ccc(C)cc3)CC2)cc1	14.3% (inactive)
CNC(=O)N(C)c1nnc(C(C)(C)C)s1	17.7% (inactive)
CC(C)(C)[C@]1(O)C[C@@H]2OC(=O)C[C@@]23C(=O)O[C@@H]2OC(=O)[C@H](O)[C@]213	-4.02% (inactive)
ClC(Cl)(Cl)c1ccccc1	-9.44% (inactive)
COC(=O)C1=C(c2ccc(F)cc2OCc2ccccc2)C[C@@H]2CC[C@H]1N2C(=O)NCc1ccc(Cl)cc1	-55.3% (active)
CC1=C(C(=O)Nc2ccccc2)S(=O)(=O)CCO1	-86.7% (active)
CCC(C)(O)C(=O)OC1C(=O)OC2CC3C(C)=CC(=O)C(O)C3(C)C3C4(O)OCC23C1C(C)C4O (stereo unspecified)	-100% (active)
Clc1ccc2nc3c(c(-c4ccccc4)c2c1)CNCC3	-57% (active)

Compound	activity change
CCOC(=O)[C@]12Cc3cc(OC)ccc3[C@H]1N(C(C)C)C(=O)c1ccccc12	-125% (active)
Cc1ncoc1C(=O)NCC1=C(c2cccc3ccccc23)C[C@@H]2CC[C@H]1N2Cc1ccco1	-7.11% (inactive)
Nc1ccc(Cc2ccc(N)c(Cl)c2)cc1Cl	-24.6% (inactive)
COc1cccc(C(c2nnnn2-c2ccc3c(c2)OCCO3)N2CCC3(CC2)C(=O)NCN3c2ccccc2)c1OC (stereo unspecified)	-6.07% (inactive)
COC(=O)C1=C(c2ccccc2)C[C@@H]2CC[C@H]1N2C(=O)N1CCCCC1	-19.1% (inactive)
O=P(OC1=CCCCC1)(c1ccccc1)c1ccccc1	-4.62% (inactive)
O=C(CCN1CCCCC1)NCC(=O)Nc1ccc(Br)cc1C(=O)c1ccccc1	-10.3% (inactive)
C=C(C)C1(CCCC)C(=O)NC(=S)NC1=O	11.5% (inactive)
N#CC1=C(N)Oc2c(c(=O)oc3ccccc23)C1c1ccccc1OC(=O)c1cccs1 (stereo unspecified)	-86.1% (active)
COc1ccccc1N=Nc1c(O)[nH]c(=S)[nH]c1=O	56.6% (inactive)
COc1ccc(CCn2c(O)c(C=NCCCn3ccnc3)c(=O)[nH]c2=O)cc1OC	43.4% (inactive)
CCOP(=S)(OCC)SCOC(=O)NCC(=O)OC	0.573% (inactive)
CC(=O)NCC1=C(c2ccc3ccccc3c2)C[C@@H]2CC[C@H]1N2Cc1ccco1	-3.75% (inactive)
COc1ccc2c(c1)NP(=S)(c1ccccc1)N2 (stereo unspecified)	-12.5% (inactive)
CC(=CCOc1ccc2ccc(=O)oc2c1)C1=CC(=O)C(C)(C)O1	-91.3% (active)
O=C1NCN(c2ccccc2)C12CCN(C(c1cccs1)c1nnnn1C1CCCCC1)CC2 (stereo unspecified)	-18.5% (inactive)
Cn1cc(C(=O)OCC(=O)N2CCCC2)c2ccccc21	-12.4% (inactive)
S=C(NCCc1ccccc1)N1Cc2cc(N3CCOCC3)ccc2-n2nncc2C1	-27% (inactive)
CCC1(CC(C)c2ccccc2)C(=O)NC(=O)NC1=O (stereo unspecified)	-0.699% (inactive)
O=c1c2ccccc2[nH]c(=S)n1-c1cccc(Cl)c1	25.2% (inactive)
Cc1nc2ccccc2c(=O)n1-c1ccc(Cl)cc1Cl	-2.71% (inactive)
COC(=O)CN(CCCl)P1(=O)OCCCN1CCCl (stereo unspecified)	41.8% (inactive)
Cc1cc(C)c2c(c1)NP(=S)(c1ccccc1)N2 (stereo unspecified)	-11.4% (inactive)

Compound	activity change
CCC/C(=N\O)c1c[nH]c2ccccc12	23.8% (inactive)
C[C@H]1CN([C@@H](C)CO)C(=O)CCCn2nncc2CO[C@H]1CN(C)C(=O)Oc1cccc2ccccc12	24.1% (inactive)
COCc1cc(OC(=O)N(C)C)nc(-c2ccc(C)c(Cl)c2)n1	-2.68% (inactive)
CC(C)c1ccc(OCC(=O)N2CCCN(C)CC2)cc1	-17.5% (inactive)
O=c1[nH]c2ccccc2n1C1CCN(C(c2ccccc2)c2nnnn2Cc2ccccc2)CC1 (stereo unspecified)	-56.7% (active)
C[C@]12CCC3C(CC[C@H]4[C@H](O)[C@H](O)CC[C@]34C)C1CCC2=O (stereo partly specified)	8.07% (inactive)
CCOc1ccc(-c2cc(C)[n+](CCN(CC)CC)c(-c3ccc(OCC)cc3)c2)cc1	-82.5% (active)
c1ccc(C(CN2CCCCC2)c2ccccc2)cc1	-8.96% (inactive)
CN(C)c1ccc(/C=C2\CC3C4CC=C5CC(O)CCC5(C)C4CCC3(C)C2=O)cc1 (stereo unspecified)	0.523% (inactive)
CCn1cc(CN2CCCC(C(=O)c3cccc(C(F)(F)F)c3)C2)cn1 (stereo unspecified)	10.1% (inactive)
CCC1(C)CC(CCNCc2ccc(N(C)C)cc2)(c2ccc(F)cc2)CCO1 (stereo unspecified)	-72.1% (active)
C[N+]1(C)CCOC(O)(c2ccc(-c3ccc(C4(O)C[N+](C)(C)CCO4)cc3)cc2)C1 (stereo unspecified)	7.41% (inactive)
CC12CCC(O)CC1CCC1C2CCC2(C)C(C(=O)CC(O)C(F)(F)F)CCC12 (stereo unspecified)	15.6% (inactive)
COC(=O)C[C@H]1CC[C@H]2NC[C@@H](O)COC[C@@H]2O1	0% (inactive)
CC(CC(C#N)(c1ccccc1)c1ccccc1)N1CCCCC1 (stereo unspecified)	-2.29% (inactive)
O=C(COC(=O)c1ccccc1)Nc1ccc(Cl)cc1C(=O)c1ccccc1	15.9% (inactive)
O=C(CN1CCCCC1)Nc1ccc(Br)cc1C(=O)c1ccccc1Cl	-8.15% (inactive)
C[C@@]1([C@@H](NP(=O)(c2ccccc2)c2ccccc2)c2ccccc2)C[C@H]1CCO	-4.2% (inactive)
CCOC(=O)C1(c2ccccc2)CCN(CC(O)c2ccc(NC(C)=O)cc2)CC1 (stereo unspecified)	-10.2% (inactive)
O=c1c2ccccc2nc(/C=C/c2ccc(F)cc2)n1-c1ccccc1O	-94.1% (active)
CC1([N+](=O)[O-])COP(=O)(Nc2ccc(F)cc2)OC1 (stereo unspecified)	15.6% (inactive)
Cc1cccc(N2C(=O)NC(=O)/C(=C\c3cnn(-c4ccccc4)c3)C2=O)c1	-60% (active)
Cn1c(C(=O)N2CCC(C(=O)N3CCC4(CC3)OCCO4)CC2)cc2sccc21	-11.3% (inactive)

Compound	activity change
O=c1c2ccccc2nc(-c2ccccc2)n1-c1ccccn1	17.2% (inactive)
COC1C(O)C(C)OC(OC2CCC3(C=O)C(CCC4C3CCC3(C)C(C5=CC(=O)OC5)CCC43O)C2)C1O (stereo unspecified)	-68% (active)
CC(C)c1ccc(OCC(=O)N2CCN(C)CC2)c(Br)c1	9.25% (inactive)
CN1CCN(C(=S)SCC(=O)Nc2ccc(Cl)cc2C(=O)c2ccccc2)CC1	-88% (active)
C[C@]12CCCCC1=CC(=O)C1C2CC[C@@]2(C)C1C[C@@H](F)[C@@H]2O (stereo partly specified)	0.0265% (inactive)
Clc1cccc(Cl)c1Cl	-12.8% (inactive)
COc1ccccc1NC(=O)N1C[C@@H]2C[C@@H](C1)c1cccc(=O)n1C2	1.98% (inactive)
C[C@]12CCC3C(CC[C@H]4C[C@@H](O)CC[C@]34C)C1C[C@@H](O)[C@H]2O (stereo partly specified)	24.7% (inactive)
Cc1ccc(C(C)C)c(OCC(=O)N2CCN(CC(=O)N3CCOCC3)CC2)c1	-9.54% (inactive)
Cc1ccc(OC(=O)N(C)C[C@@H]2OCc3cnnn3CCCC(=O)N([C@H](C)CO)C[C@@H]2C)cc1	37.1% (inactive)
c1ccc(N2Cc3ccccc3-n3nncc3C2)nc1	12.3% (inactive)
COC(=O)[C@@H]1C(OC(=O)c2ccccc2)CC2CCC1N2C (stereo partly specified)	-10.2% (inactive)
O=C(O)C1CSC(c2cccnc2)N1 (stereo unspecified)	0% (inactive)
COc1ccc(CNCCc2ccc3c(c2)OCO3)c(OC)c1OC	-11.8% (inactive)
Cc1ccc(-n2c(C)cc(/C=C3\C(=O)NC(=O)N(C)C3=O)c2C)cc1C	-4.58% (inactive)
O=C(C1CC(=O)N(C2CCCC2)C1)N1CCC2(CC1)OCCO2 (stereo unspecified)	13.5% (inactive)
O=c1c2ccccc2nc(CBr)n1-c1ccc(Cl)cc1	-7.74% (inactive)
O=C(CCNS(=O)(=O)c1ccccc1)Nc1ccc(Cl)cc1C(=O)c1ccccc1	-63% (active)
C[N+]12CN3CN(CN(C3)C1)C2	1.54% (inactive)
CC(Cc1ccccc1)NCCC(c1ccccc1)c1ccccc1 (stereo unspecified)	-64.4% (active)
COC(=O)C1=C(c2ccc(OCc3ccccc3)cc2)C[C@@H]2CC[C@H]1N2C(=O)NCc1ccc(Cl)cc1	4.2% (inactive)
CC1=C(C(=O)Nc2ccccc2)SCCO1	19.6% (inactive)
CC(C)CN1Cc2cc(N3CCCCC3)ccc2-n2nncc2C1	-4.66% (inactive)

Compound	activity change
C[C@]12CC[C@H](O)C[C@H]1CC[C@@H]1C2CC[C@]2(C)[C@@H](C3=CC(=O)OC3)[C@@H](O)C[C@]12O (stereo partly specified)	-21.6% (inactive)
COC(=O)C1=C(c2ccc(OCc3ccccc3)cc2)C[C@@H]2CC[C@H]1N2C(=O)NCc1cccc(F)c1	-12.8% (inactive)
O=C(NC1CCCCC1)N1Cc2cc(N3CCCCC3)ccc2-n2nncc2C1	-7.47% (inactive)
CC(c1ccccc1)(c1ccccc1)c1ccncc1	-63.6% (active)
CCCCCCCCCCCCn1ccc(=N)cc1	-100% (active)
CC(=O)OC1C2(CC3N4C(=O)C5(CO)SSC4(CC31O)C(=O)N5C)OC(C)C(C)(C)C2=O (stereo unspecified)	-104% (active)
CCOc1ccc(C2SCC(=O)Nc3c2c(C)nn3C2CCOC(C)(C)C2)cc1 (stereo unspecified)	13.7% (inactive)
COc1ccc(NC(=O)N2Cc3ccccc3-n3nncc3C2)cc1	-5.29% (inactive)
O=C(c1cc(-c2ccncc2)nc2ccccc12)N1CCC2(CC1)OCCO2	0% (inactive)
CN(C)CC1Oc2ccccc2OC1(O)c1ccccc1 (stereo unspecified)	-101% (active)
NCCc1ccc(S(=O)(=O)F)cc1	13% (inactive)
COc1ccc(C2C=C(C)Oc3c2c(=O)oc2ccccc32)cc1OC (stereo unspecified)	7.28% (inactive)
CC(=O)NC(=O)NC(C)Cc1ccccc1 (stereo unspecified)	11.5% (inactive)
CC=C(C)C(=O)OC1CCN2CC=C(COC(=O)C(O)(C(C)OC)C(C)(C)O)C12 (stereo unspecified)	12.9% (inactive)
CC1(C)Cc2c(C#N)c(N3CCNCC3)nc(-c3ccco3)c2CS1	-50.4% (active)
COc1ccc(Br)cc1CNCCc1cccc(Cl)c1	-72.2% (active)
COc1cc(-n2c(=S)[nH]c3ccc(C)cc3c2=O)c(Cl)cc1Cl	71.7% (inactive)
COc1ccc(CNCCc2c[nH]c3ccccc23)cc1OC	-24.9% (inactive)
Cc1cc(C=C2C(=O)NC(=O)NC2=O)c(C)n1-c1ccncc1	-12.3% (inactive)
